Inconclusive results are not listed. Activity calls are given as the source filed them. Unless noted, the call rests on the fitted dose curve; in most records, active means well fitted curve in the direction sought with a large enough effect in the repeat runs; inconclusive means weak or mixed curves; inactive means no such curve, though single readings can be large; an effect the other way counts as inactive or inconclusive.
What was measured:
[1] = qHTS assay to identify small molecule agonists of the vitamin D receptor (VDR) signaling pathway - cell viability counter screen (AID 743224); further: nearly all actives have a fitted effect of over 50% in size; further: potency means the concentration at half of the fitted maximal effect
Procedure, shortened: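 Compounds were pin-transferred onto VDR-bla cells plated 4 h earlier; following 16 h incubation at 37C, cell viability was quantified by CellTiter-Glo luminescence after 30 min at room temperature.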

[2] = qHTS assay to identify small molecule antagonists of the vitamin D receptor (VDR) signaling pathway - cell viability counter screen (AID 743225); further: on the % scale 0 is the no-effect control and ±100 the full control effect; nearly all actives have a fitted effect of over 50% in size
Procedure, shortened: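 In this counter screen, VDR-bla HEK 293T cells receive test compound plus 3 nM final calcitriol for 16 h at 37C. Room-temperature steps of 2 h with the beta-lactamase substrate, then 30 min with CellTiter-Glo, precede the luminescence read.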

[3] = qHTS assay to identify small molecule agonists of the endoplasmic reticulum stress response signaling pathway (AID 1159516; active means well fitted activation curve with a large enough effect in the signal ratio in the repeat runs, not every such curve was filed as active; the % refers to the signal ratio; further: potency means the concentration at half of the fitted maximal effect)
Procedure, shortened: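 Using a HeLa line with an ESRE-driven beta-lactamase gene, agonist activity was measured by FRET substrate fluorescence (460 and 530 nm emission) after cells were treated with compounds for 5 hr at 37 C and 5% CO2.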

[4] = qHTS assay to identify small molecule agonists of the endoplasmic reticulum stress response signaling pathway - cell viability counter screen (AID 1159517; calls by dose curve;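 further: HeLa cells carrying an ER stress response element beta-lactamase reporter; series mostly up to about 61 µM; on the % scale 0 is the no-effect control and ±100 the full control effect; nearly all actives have a fitted effect of over 50% in size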)
Procedure, shortened: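 After overnight attachment, ESRE-bla HeLa cells were treated with Tox21 library compounds for 5 hr. CellTiter-Glo luminescence, read 30 min post-addition at room temperature, reported viability.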

[5] = qHTS assay to identify small molecule agonists of the AP-1 signaling pathway (AID 1159526; calls by dose curve; further: on the % scale 0 is the no-effect control and ±100 the full control effect)
[6] = qHTS assay to identify small molecule agonists of the RXR signaling pathway - cell viability counter screen (AID 1159529);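 further: HEK 293T cells carrying an RXR-alpha UAS beta-lactamase reporter; series mostly up to about 77 µM; on the % scale 0 is the no-effect control and ±100 the full control effect; nearly all actives have a fitted effect of over 50% in size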
Procedure, shortened: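 Viability read-out for the RXR-alpha agonist qHTS: luminescent CellTiter-Glo signal after 30 min at RT. HEK 293T bla reporter cells, 2% charcoal-stripped FBS, 16 hr compound incubation; tetraoctyl ammonium bromide as cytotoxic control.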

[7] = qHTS assay to identify small molecule antagonists of the retinoid acid receptor (RAR) signaling pathway - cell viability counter screen (AID 1159551); further: on the % scale 0 is the no-effect control and ±100 the full control effect; nearly all actives have a fitted effect of over 35% in size
Procedure, shortened: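 ATP-based viability, C3RL4 cells, 6 h at 37 C with 1 uM final retinol co-added after compound; luminescence read 30 min post CellTiter-Glo, RT.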

[8] = qHTS assay to identify small molecule agonists of the AP-1 signaling pathway - cell viability counter screen (AID 1159525; calls by dose curve; further: nearly all actives have a fitted effect of over 55% in size)
Procedure, shortened: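 Intracellular ATP by Cell Titer Glo luminescence (30 min, RT) in the same ME-180 AP-1-bla wells after the 5 h compound exposure at 37 °C. Normalised to tetra n-octyl ammonium bromide and DMSO controls.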

[9] = qHTS assay to identify small molecule antagonists of the retinoic acid receptor (RAR) signaling pathway (AID 1159552; further: nearly all actives have a fitted effect of over 50% in size; further: potency means the concentration at half of the fitted maximal effect)
Procedure, shortened: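 Using a RARE-driven luciferase construct in C3RL4 cells, retinol at 1 uM final provided the agonist stimulus while compounds were co-applied. After 6 hours at 37 C, luminescence was recorded to flag inhibitors of retinol signaling.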

[10] = qHTS assay to identify small molecule agonists of the retinoic acid receptor (RAR) signaling pathway (AID 1159553); further: on the % scale 0 is the no-effect control and ±100 the full control effect
Procedure, shortened: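 Quantitative high-throughput format: the Tox21 10K library was tested on C3RL4 RARE-luciferase cells for 6 hr at 37 C and 5% CO2, with luminescence measured after a 30 min room-temperature reagent step.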

[11] = qHTS assay to identify small molecule antagonists of the retinoid-related orphan receptor gamma (ROR-gamma) signaling pathway - cell viability counter screen (AID 1159520); further: nearly all actives have a fitted effect of over 50% in size; further: potency means the concentration at half of the fitted maximal effect
Procedure, shortened: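 Cytotoxicity was read from cellular ATP (CellTiter-Glo luminescence) after 16 hr at 37 C with 1 uM doxycycline induction. The inducer was added 2 hr after compound transfer to Tet-on ROR gamma CHO cells.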

[12] = biological target: Nuclear receptor ROR-gamma (Homo sapiens) (UniProt P51449); assay: qHTS assay to identify small molecule antagonists of the retinoid-related orphan receptor gamma (ROR-gamma) signaling pathway (AID 1159521; further: nearly all actives have a fitted effect of over 50% in size; further: potency means the concentration at half of the fitted maximal effect)
Procedure, shortened: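 Screening format: cell-based luciferase reporter in CHO cells with doxycycline-inducible RORγ. Compound pre-exposure lasts 2 h, doxycycline is 1 uM final, induction runs 16 h at 37 C, and ONE-Glo luminescence is read.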

[13] = biological target: Retinoic acid receptor RXR-alpha (Homo sapiens) (UniProt P19793); assay: qHTS assay to identify small molecule agonists of the RXR signaling pathway (AID 1159527; calls by dose curve; further: on the % scale 0 is the no-effect control and ±100 the full control effect; nearly all actives have a fitted effect of over 35% in size)
Procedure, shortened: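 Fluorescence ratio readout (460 vs 530 nm) from GeneBLAzer RXR-alpha HEK 293T cells after 16 hr compound treatment; cells seeded 5 hr beforehand in low-serum, charcoal-stripped medium.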

[14] = qHTS assay to identify small molecule antagonists of the estrogen related receptor (ERR) signaling pathway (AID 1224819)
Procedure, shortened: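 ERR reporter cell line (NTP) plated at 2,000 cells/well, settled 6 h at 37C/5% CO2, then exposed to LOPAC compounds for 18 h at 37C. One-Glo luciferase luminescence read after 30 min at room temperature.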

[15] = qHTS assay to identify small molecule agonists of the estrogen related receptor (ERR) signaling pathway (AID 1224820); further: on the % scale 0 is the no-effect control and ±100 the full control effect
Procedure, shortened: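 Following a 6 h settling period, 2,000 ERR cells per well receive DMSO-dissolved compounds by pin tool and incubate 18 h at 37 C; agonist activity is scored from One-Glo luminescence read 30 min post-addition.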

[16] = system: estrogen-related receptor alpha (ERRalpha) with PGC-1alpha coactivator, human; assay: qHTS assay to identify small molecule antagonists of the estrogen related receptor signaling pathway with the pleiotropic PPARgamma coactivator (PGC) (AID 1224821; calls by dose curve)
Procedure, shortened: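 Screening used NTP's PGC/ERR cells, dosed via pin tool with compound in DMSO alongside positive and negative controls. After 18 h at 37 C, One-Glo reagent sat 30 min at room temperature before luminescence detection.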

[17] = qHTS assay to identify small molecule agonists of the estrogen related receptor signaling pathway with the pleiotropic PPARgamma coactivator (PGC) (AID 1224823); further: on the % scale 0 is the no-effect control and ±100 the full control effect
Procedure, shortened: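 In this quantitative high-throughput screen, an 18 h, 37 C treatment of PGC/ERR cells with compounds in DMSO preceded a One-Glo luminescence read taken after 30 min at room temperature.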

Sequence of Retinoic acid receptor RXR-alpha (Homo sapiens) (P19793 whole entry, looked up): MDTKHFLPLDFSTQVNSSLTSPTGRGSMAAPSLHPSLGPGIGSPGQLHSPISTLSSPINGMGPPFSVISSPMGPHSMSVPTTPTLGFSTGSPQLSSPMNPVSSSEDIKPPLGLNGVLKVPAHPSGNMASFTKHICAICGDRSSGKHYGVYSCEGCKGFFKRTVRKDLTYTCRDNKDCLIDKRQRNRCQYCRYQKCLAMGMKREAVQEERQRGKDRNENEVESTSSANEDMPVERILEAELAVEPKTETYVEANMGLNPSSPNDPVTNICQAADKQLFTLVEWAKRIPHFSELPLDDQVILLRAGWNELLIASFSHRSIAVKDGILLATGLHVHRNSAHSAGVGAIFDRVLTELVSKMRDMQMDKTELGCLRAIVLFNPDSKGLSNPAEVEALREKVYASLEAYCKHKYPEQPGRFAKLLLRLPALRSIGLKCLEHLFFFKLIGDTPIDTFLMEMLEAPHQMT

OC[C@H]1O[C@@H](OCCc2ccc(O)cc2)[C@H](O)[C@@H](O)[C@@H]1O
inactive: Potency [1] | Potency [2] | Potency [3] | Potency [4] | Potency [5] | Potency [6] | Potency [7]

C=CCOc1ccccc1OCC(O)CNC(C)C (configuration not stated)
inactive: Potency [1] | Potency [2] | Potency [4] | Potency [8] | Potency [6] | Potency [7] | Potency [9] | Potency [10]

O=C(Nc1ccc(S(=O)(=O)N2CCOCC2)cc1)c1cc(Cl)ccc1NS(=O)(=O)c1ccc(Cl)s1
inactive: Potency [3] | Potency [11] | Potency [8] | Potency [6] | Potency [7] | Potency [10]

CC(C)=CCC/C(C)=C/CC/C(C)=C/CO
active: Potency [1] 49 µM | Potency [9] 68.6 µM
inactive: Potency [2] | Potency [3] | Potency [4] | Potency [12] | Potency [10]

C[C@H]1C[C@H]2[C@@H]3CCC4=CC(=O)C=C[C@]4(C)[C@@]3(Cl)[C@@H](O)C[C@]2(C)[C@@]1(O)C(=O)CO
inactive: Potency [1] | Potency [2] | Potency [3] | Potency [4] | Potency [8] | Potency [5]

CCCCCCCCCOS(=O)(=O)O
inactive: Potency [1] | Potency [2] | Potency [3] | Potency [4] | Potency [11] | Potency [8] | Potency [5] | Potency [13] | Potency [6] | Potency [7]

C=CC(=O)OCCOCCOC(=O)C=C
active: Potency [11] 13.7 µM | Potency [9] 48.8 µM
inactive: Potency [3] | Potency [4]

CCCC(=O)Nc1ccc(O)c(C(C)=O)c1
inactive: Potency [1] | Potency [2] | Potency [4] | Potency [11] | Potency [8] | Potency [5] | Potency [13] | Potency [6] | Potency [7]

O=C1CCC(=O)O1
inactive: Potency [1] | Potency [2] | Potency [3] | Potency [4] | Potency [11] | Potency [8] | Potency [5] | Potency [13] | Potency [6] | Potency [7] | Potency [9] | Potency [10]

O=C(O)c1ccc(S(=O)(=O)O)cc1C(=O)O
inactive: Potency [1] | Potency [2] | Potency [3] | Potency [11] | Potency [8] | Potency [5] | Potency [13] | Potency [6] | Potency [9] | Potency [10]

CCNc1cc(O)ccc1C
inactive: Potency [1] | Potency [2] | Potency [3] | Potency [4] | Potency [11] | Potency [8] | Potency [5] | Potency [6] | Potency [9] | Potency [10]

CNC(=O)CN(CCN(CCN(CC(=O)[O-])CC(=O)NC)CC(=O)[O-])CC(=O)[O-].O.[Gd+3]
inactive: Potency [1] | Potency [2] | Potency [3] | Potency [4] | Potency [8] | Potency [5] | Potency [13] | Potency [6] | Potency [7] | Potency [10]

Nc1ccccc1S(=O)(=O)c1ccccc1
inactive: Potency [1] | Potency [2] | Potency [3] | Potency [4] | Potency [8] | Potency [5] | Potency [6] | Potency [7] | Potency [9] | Potency [10]

CC[N+]1(CC)CCC(=C(c2ccccc2)c2ccccc2)C1C (configuration not stated)
inactive: Potency [3] | Potency [4] | Potency [11] | Potency [5] | Potency [13] | Potency [6] | Potency [7]

Nc1cc(C(=O)O)c(O)c(S(=O)(=O)O)c1
inactive: Potency [1] | Potency [2] | Potency [3] | Potency [4] | Potency [11] | Potency [8] | Potency [5] | Potency [6] | Potency [7] | Potency [9] | Potency [10]

CCCCC(CC)COC(=O)COc1ccc(Cl)cc1Cl (configuration not stated)
inactive: Potency [1] | Potency [2] | Potency [3] | Potency [4] | Potency [11] | Potency [8] | Potency [5] | Potency [13] | Potency [6] | Potency [9] | Potency [10]

Cc1[nH]c(C)c(Cl)c(=O)c1Cl
inactive: Potency [1] | Potency [2] | Potency [3] | Potency [4] | activity change, negative = inhibition [12] -2.21% [at 19 µM] | activation [5] -0.748% [at 15.8 µM] | activation [13] 5.66% [at 15.8 µM] | activity change, negative = cytotoxicity [6] 7.97% [at 15.8 µM] | activity change, negative = cytotoxicity [7] -2.2% [at 19 µM] | activity, negative = inhibition [9] 3.44% [at 19 µM] | Potency [10]

C=CC1CC2C=CC1C2 (configuration not stated)
inactive: Potency [1] | Potency [2] | Potency [3] | Potency [4] | Potency [11] | Potency [5] | Potency [6] | Potency [7] | Potency [9] | Potency [10]

Cc1nn(C)c(Oc2ccccc2)c1/C=N/OCc1ccc(C(=O)OC(C)(C)C)cc1
inactive: Potency [3] | Potency [8] | Potency [5] | Potency [6] | Potency [7] | Potency [9] | Potency [10]
active: Potency [1] 0.0123 µM | Potency [12] 0.486 µM

Nc1ccc([N+](=O)[O-])c(C(F)(F)F)c1
inactive: Potency [1] | Potency [2] | Potency [3] | Potency [4] | Potency [11] | Potency [5] | Potency [13] | Potency [6] | Potency [9] | Potency [10]

COc1cc(C(=O)OCCCN2CCCN(CCCOC(=O)c3cc(OC)c(OC)c(OC)c3)CC2)cc(OC)c1OC
active: Potency [9] 13.3 µM
inactive: Potency [1] | Potency [4] | Potency [12] | Potency [5] | Potency [6] | Potency [7] | Potency [14] | outcome [15] | Potency [16] | outcome [17]

C#Cc1cccc(Nc2ncnc3cc(OCCOC)c(OCCOC)cc23)c1
inactive: Potency [1] | Potency [2] | Potency [3] | Potency [11] | Potency [6] | Potency [7] | Potency [9] | Potency [10]

C=CCOC(=O)CCC1CCCCC1
inactive: Potency [1] | Potency [2] | Potency [3] | Potency [4] | Potency [11] | Potency [8] | Potency [5] | Potency [6] | Potency [7]

COC(=O)C1=C(C)NC(COC(N)=O)=C(C(=O)OC(C)C)C1c1cccc(Cl)c1Cl (configuration not stated)
inactive: Potency [1] | Potency [4] | Potency [12] | Potency [8] | Potency [5] | Potency [13] | Potency [7]
active: Potency [3] 21.3 µM

CCO[Si](CCCCl)(OCC)OCC
inactive: Potency [2] | Potency [3] | Potency [4] | Potency [11] | Potency [5] | Potency [7] | Potency [9] | Potency [10]
